Inconclusive results are not listed. A number with no mark means an inactive call. The call rests on the fitted dose curve; in most records, active means well fitted curve in the direction sought with a large enough effect; inconclusive means small, poorly fitted or top-dose-only effect, or another doubt; inactive means no such curve, though single readings can be large or run the other way.
Assay: Viability counterscreen for agonist of constitutive androstane receptor (CAR) against the NCATS DSHEA and TCM libraries (AID 1794838); further: 0% is about no effect
Details: HepG2 cell viability counterscreen, CAR agonist assay, co-treated with 0.75 µM CAR antagonist; series mostly up to 40 µM; activity change, negative = cytotoxicity: at the top concentration
Excerpt: Assay Development and Screening Technology Laboratory (ADST)
National Center for Advancing Translational Sciences (NCATS), Rockville, MD
National Institute of Health (NIH), Bethesda, Maryland
Dietary Supplements and Natural Products have minor oversight of their safety and efficacy. We assembled a collection of Dietary Supplements and Natural Products (DSNP) as well as Traditional Chinese Medicinal (TCM) Plant extracts, which were screened against an in vitro panel of assays, including a liver cytochrome p450 enzyme panel, CAR/PXR signaling pathways, and P-gp transporter assays, to assess their activity. This pipeline facilitated the interrogation of Natural Product-Drug Interaction (NaPDI) through prominent metabolizing pathways. In addition, we compared the activity profiles of the DSNP/TCM substances with those of an approved drug collection. Many of the approved drugs have well-annotated mechanisms of action (MOA) while the MOAs for most of the DSNP and TCM samples remain unknown. Based on the premise that compounds with similar activity profiles tend to share similar targets or MOA, we clustered the library activity profiles to identify overlap with the NCATS Pharmaceutical Collection to predict the MOAs of the DSNP/TCM substances. Overall, we highlight four significant bioactivity profiles (measured by p-values) as examples of this prediction.
To this end, we profiled both collections for potential CAR and/or PXR activity, employing a previously published 1536-well qHTS assay.
PROTOCOL TABLE (as described by Inglese J, Shamu CE and Guy RK. 2007)
SEQUENCE No. (e.g., 1, 2, 3, etc.); […] (e.g., Cells, Incubation, Reagent, etc.); VALUE; DESCRIPTION.
1; Cells; 4 uL; 1536-well white Greiner assay plate.
2; Incubation; 5 hours; 37C, 95% humidity, 5% CO2.
3; Compounds; 23 nL; Kalypsis pin tool (Wako USA) equipped with 1536-well pin head to transfer to the assay plates.
4; Reagent; 1 uL; 0.75 uM PK11195 (final concentration).
5; Incubation; 24 hours; 37C, 5% CO2.
6; Detection Reagent 1; 1 uL; CellTiter-Fluor (Promega).
7; Incubation; 1 hour; 37C, 5% CO2.
8; Detector 1; Fluorescence intensity; ViewLux plate reader (excitation 405 nm, emission 540 nm).
9; Detection Reagent 2; 4 uL; ONE-Glo Luciferase reagent (Promega).
10; Incubation; 30 min; room temperature.
11; Detector 2; Luminescence intensity; ViewLux.
NOTES (numbers refer to Sequence numbers above)
1. 4 uL of HepG2-CYP2B6-hCAR cells at 6.25 x 10^5 cells/mL (2,500 cells/well) were dispensed using a Multidrop Combi dispenser in tissue culture-treated 1536-well white assay plates (Greiner Bio-One) in the same culture media, without geneticin and blasticidin included.
2. Plates were incubated for 5 hours at 37C, 95% humidity, and 5% CO2 to allow for cell attachment.
3. Compounds (final concentrations of most substances ranged from 15.6 nM to 31.9 uM), positive control (for agonist mode: 6-(4-Chlorophenyl)imidazo[2,1-b][1,3]thiazole-5-carbaldehyde O-(3,4-dichlorobenzyl)oxime (CITCO) with a final concentration range 2.8 nM to 92 uM were transferred (23 nL) via pintool (Wako Automation).
4. After compound transfer, plates were dispensed with 1 uL of the known hCAR antagonist PK11195 (final concentration of 0.75 uM) in the agonist mode using a BioRAPTR FRDTM.
6. 1 uL of CellTiter-Fluor (Promega, Madison, Wisconsin) was added using a BioRAPTR FRDTM.
8. Fluorescence intensity (Ex/Em = 405 nm/540 nm) is obtained using the ViewLux plate reader to determine cell viability.
9. 4 uL of ONE-Glo Luciferase reagent (Promega) was added to each well using the BioRAPTR FRDTM,
10. Luminescence intensity is read using the ViewLux detector.
Inglese J, Shamu CE and Guy RK, Reporting data from high throughput screening of small molecule libraries, Nature Chemical Biology, 2007, 3(8): 438-441. doi.org/10.1038/nchembio0807-438.

Compound | activity change, negative = cytotoxicity
C=C1C[C@@]23CC[C@H]4[C@@](C)(CCC[C@@]4(C)C(=O)O[C@@H]4O[C@H](CO)[C@@H](O)[C@H](O)[C@H]4O)[C@@H]2CC[C@]1(O[C@@H]1O[C@H](CO)[C@@H](O)[C@H](O[C@@H]2O[C@H](CO)[C@@H](O)[C@H](O)[C@H]2O)[C@H]1O[C@@H]1O[C@@H](C)[C@H](O)[C@@H](O)[C@H]1O)C3 | -28.5%
C=C(C)C(CC=C(C)C)CC12CC(CC=C(C)C)C(C)(C)C(CC=C(C)C)(C(=O)/C(=C(\O)c3ccc(O)c(O)c3)C1=O)C2=O (stereo not given) | -51.3%
CC(=O)OC/C=C/c1ccccc1 | 16.6% [at 68.2 µM]
CC(C)=CCC[C@](C)(O[C@@H]1O[C@H](CO)[C@@H](O)[C@H](O)[C@H]1O)[C@H]1CC[C@]2(C)[C@@H]1[C@H](O)C[C@@H]1[C@@]3(C)CC[C@H](O[C@@H]4O[C@H](CO)[C@@H](O)[C@H](O)[C@H]4O[C@@H]4O[C@H](CO)[C@@H](O)[C@H](O)[C@H]4O)C(C)(C)[C@@H]3CC[C@]12C | 5.79%
OCC1=C[C@@H](O)[C@@H]2C=CO[C@@H](OC3O[C@H](CO)[C@@H](O)[C@H](O)[C@H]3O)[C@H]12 (stereo not given in full) | 6.81%
CCCCCCCC/C=C/CCCCCCCCCC(=O)O | 2.18%
CC1=C2[C@H]([C@@H](C)CC[C@@H]2/C=C(\C)C(=O)O)[C@@H](O)C1 | 8.86%
CC(C)=CCCC(C)(OC1OC(COC2OC(CO)C(O)C2O)C(O)C(O)C1O)C1CCC2(C)C1C(O)CC1C3(C)CCC(OC4OC(CO)C(O)C(O)C4OC4OC(CO)C(O)C(O)C4O)C(C)(C)C3CCC12C (stereo not given) | 12.1%
C=CC(=C)CCC=C(C)C | 16.3%
CCCCCCCCCC=O | 15.7% [at 68.2 µM]
CC1(C)C2CCC1(C)C(O)C2 (stereo not given) | 14.6%
C=C1C[C@]23CC[C@H]4[C@@](C)(CCC[C@@]4(C)C(=O)O)[C@@H]2CC[C@@]1(O[C@@H]1O[C@H](CO)[C@@H](O)[C@H](O)[C@H]1O[C@@H]1O[C@H](CO)[C@@H](O)[C@H](O)[C@H]1O)C3 | 1.86%
O=Cc1ccccc1O | 7.56% [at 68.2 µM]
CCCCCCCC/C=C\CCCCCCCCCCCCCC(=O)O | 2.28%
CC(C)(O)[C@@H]1CC[C@](C)([C@H]2[C@@H](O)C[C@@]3(C)[C@@H]4C[C@H](O)[C@H]5C(C)(C)[C@@H](O[C@@H]6OC[C@@H](O)[C@H](O)[C@H]6O[C@@H]6O[C@H](CO)[C@@H](O)[C@H](O)[C@H]6O)CC[C@@]56C[C@@]46CC[C@]23C)O1 | 5.73%
C[C@@H]1OC(O[C@H]2[C@H](O)[C@@H](O)[C@H](OC[C@H]3O[C@@H](OC(=O)[C@]45CCC(C)(C)C[C@@H]4C4=CCC6[C@@]7(C)CC[C@H](OC8OC[C@H](O)[C@H](O)[C@H]8OC8O[C@@H](C)[C@H](O)[C@@H](O)[C@H]8O)[C@@](C)(CO)C7CC[C@@]6(C)[C@]4(C)CC5)[C@H](O)[C@@H](O)[C@@H]3O)O[C@@H]2CO)[C@H](O)[C@H](O)[C@H]1O (stereo not given in full) | 10.8%
CC1=C2[C@H](/C=C(\C)C(=O)O)CC[C@@H](C)[C@H]2CC1 | 0.866%
CC(C)c1ccc(C=O)cc1 | 7.46% [at 68.2 µM]
CCCCCCCCC/C=C/C(=O)CCc1ccc(O)c(OC)c1 | -37%
CCCCCCCCCCCCCCCCCCCCCC(=O)O | 16.5%

Compound | activity change, negative = cytotoxicity
COc1ccc(/C=C/c2cc(OC)cc(=O)o2)cc1 | -2.7%
C=C1C[C@@]23CC[C@H]4[C@](C)(CCC[C@]4(C)C(=O)O[C@@H]4O[C@H](CO)[C@@H](O)[C@H](O)[C@H]4O)[C@@H]2CC[C@]1(O[C@H]1O[C@@H](CO)[C@H](O)[C@@H](O)[C@@H]1O)C3 | 4.51%
O=C(/C=C/c1ccc(O)c(O)c1)O[C@H]1[C@H](O)C[C@](O)(C(=O)O)C[C@H]1OC(=O)/C=C/c1ccc(O)c(O)c1 | -9.42%
CC(C)=CCCC(C)=CCCC(C)=CCCC=C(C)CCC=C(C)CCC=C(C)C | -4.4%
CC1(C)CC[C@]2(C(=O)O)CC[C@]3(C)C(=CCC4[C@@]5(C)CC[C@@H](O)C(C)(C)C5CC[C@]43C)C2C1 (stereo not given in full) | -4.11%
O[C@@H]1[C@@H](O)[C@H](OC/C=C/c2ccccc2)O[C@H](CO[C@@H]2OC[C@H](O)[C@H](O)[C@H]2O)[C@H]1O | -11.7%
CCCCC/C=C/C(=O)CCc1ccc(O)c(OC)c1 | -40.8%
COc1ccc(-c2coc3cc(O[C@@H]4O[C@H](CO)[C@@H](O)[C@H](O)[C@H]4O)ccc3c2=O)cc1 | -6.03%
OCCc1ccc(O)cc1 | -10.5% [at 68.2 µM]
CCCCCC(=O)CC | -19.8% [at 121 µM]
O=C(OC[C@H]1O[C@@H](OC(=O)c2cc(O)c(O)c(O)c2)[C@H](OC(=O)c2cc(O)c(O)c(O)c2)[C@@H](OC(=O)c2cc(O)c(O)c(O)c2)[C@@H]1O)c1cc(O)c(O)c(O)c1 | 13.5% [at 22 µM]
CCCCCCCCCCCCCC(=O)O | -16.2%
O=C(O[C@@H]1Cc2c(O)cc(O)cc2O[C@@H]1c1ccc(O)c(O)c1)c1cc(O)c(O)c(O)c1 | 5.28%
O=C(O)[C@H]1O[C@@H](Oc2c(-c3ccc(O)c(O)c3)oc3cc(O)cc(O)c3c2=O)[C@H](O)[C@@H](O)[C@@H]1O | -20%
C=CC(C)(CCC=C(C)C)OC(C)=O (stereo not given) | 2.05% [at 68.2 µM]
CC(=O)O[C@H]1[C@H](O[C@H]2CC[C@]34C[C@]35CC[C@]3(C)[C@@H]([C@@]6(C)CC[C@@H](C(C)(C)O)O6)[C@@H](O)C[C@@]3(C)[C@@H]5C[C@H](O[C@@H]3O[C@H](CO)[C@@H](O)[C@H](O)[C@H]3O)[C@H]4C2(C)C)OC[C@@H](O)[C@@H]1O | -1.63%
Cc1ccc(O)c(O)c1 | -76.6% [at 68.2 µM]
CCCCCCC/C=C/C(=O)CCc1ccc(O)c(OC)c1 | 4.15%
COc1cc(-c2oc3cc(O)cc(O)c3c(=O)c2O)ccc1O | -20.9%
COc1cc(/C=C/c2ccccc2)oc(=O)c1 | -13.1%
